40 molecules from PubChem BioAssay (Tox21) can be followed below.

The structures appear in SMILES notation. Records with an inconclusive call do not appear. Unmarked numbers belong to inactive results. The source made the active and inactive calls. Calls follow the shape of the dose curve; as a rule, active = well fitted inhibition curve with a large enough effect in the repeat runs; inconclusive = weak or mixed curves; inactive = no such curve, though single readings can be large or run the other way.
% is scaled to controls: 0 for no effect and ±100 for the full control effect; potency is read from the fitted curve at half-maximal effect.

The target in the assay is Cytochrome P450 2C19 (Homo sapiens) (UniProt P33261). Put plainly: Cytochrome P450 Family 2 Subfamily C Member 19 (CYP2C19) small molecule antagonists: luciferase reporter qHTS assay (AID 1671197). Also: nearly all actives have a fitted effect of over 65% in size. Particulars: P450-Glo CYP2C19 enzyme, luciferin luminescence, 1 h; series mostly up to 115 µM; activity change, negative = inhibition: at the top concentration. From the text: National Center for Advancing Translational Sciences [NCATS]
Sequence of Cytochrome P450 2C19 (Homo sapiens) (P33261 whole entry, looked up): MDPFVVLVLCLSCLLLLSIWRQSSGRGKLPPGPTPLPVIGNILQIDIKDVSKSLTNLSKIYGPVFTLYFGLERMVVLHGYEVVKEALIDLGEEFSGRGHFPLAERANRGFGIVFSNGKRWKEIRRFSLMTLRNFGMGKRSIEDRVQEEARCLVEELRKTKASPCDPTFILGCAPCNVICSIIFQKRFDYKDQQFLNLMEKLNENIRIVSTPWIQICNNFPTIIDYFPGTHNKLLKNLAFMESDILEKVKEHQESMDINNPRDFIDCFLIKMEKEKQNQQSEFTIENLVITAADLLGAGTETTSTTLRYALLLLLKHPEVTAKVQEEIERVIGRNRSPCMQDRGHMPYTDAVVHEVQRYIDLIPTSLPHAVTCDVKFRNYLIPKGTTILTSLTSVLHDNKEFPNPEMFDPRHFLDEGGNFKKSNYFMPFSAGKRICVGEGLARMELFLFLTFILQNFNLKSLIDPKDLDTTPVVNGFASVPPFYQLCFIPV
U.S. Environmental Protection Agency [EPA]
National Institutes of Environmental Health Sciences [NIEHS]
National Toxicology Program [NTP]
U.S. Food and Drug Administration [FDA]
Cytochrome P450 (CYP) enzymes are membrane-bound hemeproteins that play a key role in metabolism of drugs and xenobiotics. Evaluation of the effect of chemicals on CYP isozymes is useful to minimize the adverse drug reactions and toxicities in drug development process. Tox21 chemicals were tested for their effect on CYP enzyme activities by using P450-Glo (TM) screening systems (Promega Corporation, Madison, WI). These systems provide a luminescent method containing proluciferin substrates and are converted to luciferin products by CYP isozymes. The luciferin products formed are detected with a luciferin detection reagent, and the amount of light produced is proportional to CYP activity. P450-Glo (TM) CYP2C19 screening system (Catalog. No. V9880) was used to detect the compounds that interfere in CYP2C19 activity. The positive control compound used for CYP2C19 assay is ketoconazole (Sigma-Aldrich, St. Louis, MO).
Tox21 Assay Protocol Summary:
Two ul of enzyme-substrate mix was dispensed into medium binding white/solid 1536-well plates (Greiner Bio-One North America Inc., Monroe, NC) using a BioRaptr Flying Reagent Dispenser (FRD, Beckman Coulter, Brea, CA). Compounds dissolved in DMSO and positive control (ketoconazole) were transferred to the assay plates at 23 nl using a Pintool station (Wako, San Diego, CA). The assay plates were incubated at room temperature for 10 min. Then 2 ul of NADPH regeneration solution was added to each well of the assay plates using an FRD and incubated at 37C for 1 h. The reaction was stopped by adding 4 ul of detection reagent using an FRD and after 20 min incubation at room temperature the luminescence signal was measured using a ViewLux plate reader (Perkin Elmer, Shelton, CT). Data were expressed as relative luminescence units.
On the technique in general: In a reporter assay the amount or activity of a reporter protein is the signal.
With `CCCCCCCCN(C)CCCCCCCC`, the “activity change, negative = inhibition” value was 3.73%.

Take `CC(=O)c1ccc(C)cc1`: the “activity change, negative = inhibition” value was -5.42%.

Consider `O=c1[nH]c2ccccc2c(=O)n1CCCl`, for which the “activity change, negative = inhibition” value was 9.11% [at 52.9 µM].

Turning to `OCc1ccccn1`, the “activity change, negative = inhibition” value was 7.31% [at 52.9 µM].

`Cc1ncc(CSSCc2cnc(C)c(O)c2CO)c(CO)c1O`: the Potency is 15.5 µM (active).

With `O=c1[nH]c(=O)n([C@H]2O[C@H](CO)[C@@H](O)[C@@H]2O)cc1/C=C\Br`, the “activity change, negative = inhibition” value was -17.4% [at 52.9 µM].

Consider `CCCCCCOC(=O)c1ccccc1O`, for which the “activity change, negative = inhibition” value was 8.86%.

For the molecule `FC(F)(F)C(F)(F)C(F)(F)C(F)(F)C(F)(F)C(F)(F)C(F)(F)C(F)(F)C(F)(F)C(F)(F)F`, the activity change, negative = inhibition was -6.18% [at 10.5 µM].

Regarding `Cc1nc(-c2ccc(OCC(C)C)c(C#N)c2)sc1C(=O)O`, the “activity change, negative = inhibition” value is 6.86% [at 52.9 µM].

In the case of `CCCCOCC(C)OCC(C)O` (stereo not given), the “activity change, negative = inhibition” value was -4.19%.

For `O=C(O)Cc1cc(I)c(Oc2cc(I)c(O)c(I)c2)c(I)c1`, the “activity change, negative = inhibition” value is 9.72% [at 52.9 µM].

As to `CCCCCCC(CCCCCCCCCCC(=O)OCC(COC(C)=O)OC(C)=O)OC(C)=O` (stereo not given), the “activity change, negative = inhibition” value was -20.6% [at 52.9 µM].

Consider `CC(=O)N[C@@H](CCC(N)=O)C(=O)O`, for which the “activity change, negative = inhibition” value is -7.34% [at 52.9 µM].

For `C(=C(c1ccccc1)c1ccccc1)c1ccccc1`, the Potency was 5.03 µM (active).

With `OCCN1C[C@H](O)[C@@H](O)[C@H](O)[C@H]1CO`, the “activity change, negative = inhibition” value was 9.4% [at 52.9 µM].

For `c1ccc(CCCc2ccccn2)cc1`, the Potency is 5.64 µM (active).

For the molecule `OC1OC[C@@H](O)[C@H](O)[C@H]1O` (stereo not given in full), the “activity change, negative = inhibition” value was -3.67%.

Consider `CCCc1ccc(N)cc1`, for which the Potency was 35.6 µM (active).

`COc1cc(C(=O)N2CCOCC2)cc(OC)c1OC`: the “activity change, negative = inhibition” value is 10.8% [at 52.9 µM].

Turning to `COc1cc(O)cc(O)c1`, the Potency is 30.9 µM (active).

For the molecule `Cc1ccccc1C(=O)O`, the “activity change, negative = inhibition” value was -12.4%.

With `Nc1nc2c(ncn2CCC(CO)CO)c(=O)[nH]1`, the “activity change, negative = inhibition” value is -18.4% [at 52.9 µM].

As to `C#CC(O)CCCCC` (stereo not given), the Potency was 80.3 µM (active).

For `Cc1ccc(Nc2ccc(O)c3c2C(=O)c2ccccc2C3=O)cc1`, the “activity change, negative = inhibition” value is -15.5%.

For the molecule `Cc1nccn1CC1CCc2c(c3ccccc3n2C)C1=O` (stereo not given), the “activity change, negative = inhibition” value was 1.96% [at 52.9 µM].

On to `CCCC(C)C(=O)O` (stereo not given), for which the Potency was 34.2 µM (active).

`OCCCCCCO`: the Potency was 12.8 µM (active).

Regarding `CC1=CC(C)C(C=O)C(C)C1` (stereo not given), the “activity change, negative = inhibition” value is 20.5%.

`O=[N+]([O-])c1ccc(CCO)cc1`: the “activity change, negative = inhibition” value was -12.1%.

On to `N#CCc1ccccc1[N+](=O)[O-]`, for which the “activity change, negative = inhibition” value was -29.1%.

`NCCN1CCNC1=O`: the “activity change, negative = inhibition” value is 2.41%.

On to `CCC(=O)/C=C/c1ccc(OC)cc1`, for which the Potency was 12.6 µM (active).

For the molecule `C/C=C1\C(=O)C[C@H]2[C@@H]3CCC4=CC(=O)CC[C@]4(C)[C@H]3CC[C@]12C`, the Potency is 6.2 µM (active).

Take `CC(C)c1cccc(O)c1`: the “activity change, negative = inhibition” value is -6.97%.

`C#CC(O)C(CC)CCCC` (stereo not given): the Potency is 71 µM (active).

Take `CCN1CCCC1CNC(=O)c1cc(S(N)(=O)=O)ccc1OC` (stereo not given): the “activity change, negative = inhibition” value is -5.25%.

On to `CCCCCCC(=O)OCC`, for which the “activity change, negative = inhibition” value was 0.933%.

Consider `NC(=O)c1c(Cl)cccc1Cl`, for which the Potency is 20 µM (active).

With `CC(C)COC(=O)C(C)C`, the Potency is 79.7 µM (active).

In the case of `CCCCC=O`, the Potency is 71 µM (active).
